This note sets out measurements from ChEMBL document CHEMBL1201862, “PubChem BioAssay data set” (2004).

In all, about 57,000 […] went through this assay and about 3,200 (5.6%) were called active. No stated cut-off is given here; in the data, active = GI50 up to about 1.1 µM and inactive = higher. The list is a sample of the results. Measured potencies and affinities stand elsewhere.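 Method: 48-hour compound exposure of cells in 96-well plates, five concentrations, linear interpolation of endpoints. Abbreviation: GI50, concentration required for 50% inhibition of growth.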

This assay deals with SF-268. Briefly: NCI tumour cell line growth inhibition, 48 h.
Turning to “[Bis(aminomethyl)ethylmethylsilane]tetrachloroplatinum(IV), CHEMBL2146192”, the GI50 was 2.43 µM.
The result for “[Bis(aminomethyl)tetramethylenesilane]tetrachloropaltinum(IV), CHEMBL2146189” reads 3.52 µM.
“[Bis(aminomethyl)dimethylsilane]tetrachloroplatinum(IV), CHEMBL2146190”: the GI50 was determined as 2.74 µM.
In turn, “[Bis(aminomethyl)diethylsilane]tetrachloroplatinum(IV), CHEMBL2146203” returned a GI50 of 1.57 µM.
As for “[Bis(aminomethyl)tetramethylenesilane]dichloropaltinum(II), CHEMBL2146205”, the figure is 21.8 µM; as for “[Bis(aminomethyl)dimethylsilane]dichloroplatinum (II), CHEMBL2146201”, 8.81 µM; as for “cis-Bis[[(trimethylsilyl)methyl]amino]tetrachloroplatinum(IV), CHEMBL2146191”, 13.6 µM.
The result for “mu-(1,7-nanodiamine-N,N')bis-(cis-aminedichloroplatimum (II)), CHEMBL2146215” reads 8.97 µM.
As for CISPLATIN, CHEMBL11359, the figure is 0.745 µM; as for “[Bis(aminomethyl)pentamethylenesilane]dichloropaltinum(II), CHEMBL2146202”, 3.46 µM.
For “[Bis(aminomethyl)pentamethylenesilane]tetrachloropaltinum(IV), CHEMBL2146204”, the GI50 worked out at 3.59 µM.
